Assay results taken from PubChem BioAssay AID1259311 (ICCB-Longwood Screening Facility, Harvard Medical School, 2017).
Screen size: about 330,000 compounds; about 1,100 (0.33%) were called active. Cut-off read from the data, not from the text of the source: active = inhibition above about 85%; inactive = the rest. The sample as a whole holds a higher share of actives than the screen did.

experiment: growth inhibition of S. aureus RN4220, primary screen, OD600 (AID 1259311); conditions: OD600, 16 h, hits give high values;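 note: plate controls were untreated cells for no effect and reference antibiotic for full effect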

Compound	inhibition
C/[N+]([O-])=C\c1ccc([N+](=O)[O-])o1	97.6% (active)
N#CC(=NNc1ccc(Cl)cc1)C(=O)c1ccccc1	100% (active)
COC(=O)C1=C(C)N(c2ccc(C)cc2)/C(=C/c2ccc(O)cc2)C1=O	84.9% (active)
NC(=NOC(=O)C(c1ccccc1)c1ccccc1)c1ccccn1	1.37% (inactive)
Cc1cccc(OCC(=O)NN=Cc2ccc(N(C)C)cc2)c1	6.39% (inactive)
O=C1C2N=NN(CC(=O)N3N=C(c4cccc5ccccc45)CC3c3ccccc3)C2C(=O)N1c1ccccc1 (stereo unspecified)	7.1% (inactive)
Cc1cccc(NC(=NS(=O)(=O)c2ccccc2)c2ccccc2)n1	-0.262% (inactive)
COc1ccc(CCNC(=O)C(Sc2ccccn2)c2ccccc2)cc1OC (stereo unspecified)	4.13% (inactive)
Cc1ccc(C=NNC(=O)CSc2nc3ccccc3n2C)s1	0.496% (inactive)
COc1ccccc1NC(=S)N1CCN(c2ccc(F)cc2)CC1	3.36% (inactive)
Cc1ccc(OCC(=O)NNC(=S)NCc2ccccc2)cc1	3.38% (inactive)
COC(=O)C1(C)NC(c2ccc(C)cc2)C2C(=O)N(c3ccc(F)cc3)C(=O)C21 (stereo unspecified)	-0.392% (inactive)
CC(NC(=O)c1nc[nH]c1C(=O)N(C)Cc1ccccc1)C(=O)OC(C)(C)C (stereo unspecified)	2.94% (inactive)
CCn1c(/C=C/c2ccc([N+](=O)[O-])o2)nc2ccccc2c1=O	11.2% (inactive)
O=C(NN=Cc1c[nH]c2ccccc12)c1[nH]c2ccc(Br)cc2c1-c1ccccc1	86.5% (active)
O=C(Nc1nnc(-c2ccco2)o1)c1ccc(S(=O)(=O)N2CCOCC2)cc1	1.85% (inactive)
CCCOc1ccc(NC=CC(=O)C(C)(C)C)cc1	7.56% (inactive)
COc1ccc(CS(=O)/C(Cl)=C(/Cl)C(=O)Nc2ccc(OC)nc2)cc1 (stereo unspecified)	1.8% (inactive)
O=C(c1ccncc1)c1ccc([N+](=O)[O-])cc1	75% (active)

Compound	inhibition
CCCc1c(C(=O)NN=Cc2ccc(OC)c(OCc3ccccc3)c2)nnn1-c1nonc1N	14% (inactive)
CCOc1ccc(Br)cc1C(=O)NN=Cc1c[nH]c2ccccc12	-6.23% (inactive)
Cc1c(CCOC(=O)c2cc([N+](=O)[O-])ccc2Cl)sc[n+]1CCCCS(=O)(=O)[O-]	-3.66% (inactive)
COc1cccc(C(=O)NCC(=O)NN=Cc2c(C)[nH]c3ccccc23)c1	4.11% (inactive)
C/C(C=Nn1c(-c2cccnc2)n[nH]c1=S)=C\c1ccco1	12.6% (inactive)
CC(C)(C)OC(=O)NC(Cc1ccccc1)C(=O)NC(CO)C(O)C1CC1C(=O)NC1CC1 (stereo unspecified)	2.57% (inactive)
CC1COc2ccccc2N1C(=O)c1ccc(F)cc1 (stereo unspecified)	1.99% (inactive)
COc1ccc(C2C=CCN(C(=O)Nc3ccccc3-c3ccccc3)CC(=O)N2Cc2ccc(F)cc2)cc1 (stereo unspecified)	4.3% (inactive)
COc1ccc(CNC(=O)CCN2C(=O)c3ccccc3C2=O)cc1	0.137% (inactive)
Cc1ccc(C=NNC(=O)Cc2cccn2C)cc1	1.44% (inactive)
O=C(Nc1ccccc1C(=O)Nc1ccncc1)c1ccc([N+](=O)[O-])cc1	3.63% (inactive)
CCCCNC(=O)CC1S/C(=N/N=Cc2ccc(OC)cc2)NC1=O (stereo unspecified)	10.5% (inactive)
CCc1ccc(C=NNc2nn[nH]n2)cc1	0.812% (inactive)
CCCc1ccc(OCC(=O)NNC(=S)NC(=O)c2ccco2)cc1	102% (active)
O=C(Nc1ccccc1)Oc1cccc2cccnc12	94.9% (active)
C1=CC2CCN(Cc3ccccc3)Cc3cccc(c32)C1 (stereo unspecified)	4.59% (inactive)
CCN1/C(=C/c2ccc3ccc(C)cc3[n+]2CC)Sc2ccccc21	100% (active)
FC(F)(F)c1cccc(NC(=S)Nc2cccc(Cl)c2)c1	100% (active)
COC(=O)C1=C(c2ccc(C(C)=O)cc2)CC2CCC1N2C(=O)NCc1ccc(F)cc1 (stereo unspecified)	1.41% (inactive)

Compound	inhibition
COc1ccc(C(=O)NN=Cc2ccc(OC)c(CN3CCCc4ccccc43)c2)cc1	0.711% (inactive)
CC(N)=C(C#N)C(=O)CSc1ccccc1F	5.44% (inactive)
CN1CCN(CCNC(=O)Nc2ccc([N+](=O)[O-])cc2)CC1	2.31% (inactive)
Cc1cc(=O)[nH]c(NN=Cc2ccccc2Cl)n1	2.01% (inactive)
Oc1ccccc1C1=NN(c2ccccc2)C(c2ccccc2)C1 (stereo unspecified)	94% (active)
Cc1ccc(NS(=O)(=O)c2cc([N+](=O)[O-])ccc2NN=Cc2sc(N3CCOCC3)nc2-c2ccccc2)c(C)c1	-5% (inactive)
Cc1nnc(SCC(=O)NC2CCCC2)s1	-0.203% (inactive)
Cc1cc(C)n(C(=O)CCNC(=O)c2ccccc2Cl)n1	4.12% (inactive)
COc1cc(C=NNC(=O)c2cccc([N+](=O)[O-])c2)ccc1O	-1.37% (inactive)
N#CC(=NNc1cc(Cl)cc(Cl)c1)c1nnc2n1CCCCC2	0.845% (inactive)
COc1cccc(C2=CC(=O)CC(c3ccc4c(c3)OCO4)C2)c1OC (stereo unspecified)	4.85% (inactive)
CCOC(=O)C1(CCOc2ccccc2)CCN(Cc2ccc(C#CCCO)cc2)CC1	5.24% (inactive)
COC(=O)C1=C(c2cccc(OC)c2OC)CC2CCC1N2C(=O)NCCNC(C)=O (stereo unspecified)	2.83% (inactive)
CCOC(=O)C=c1sc(=C(C#N)C(=O)OCC)n(-c2ccccc2)c1=O	-0.54% (inactive)
O=C(O)CCC(=NNc1ncc(C(F)(F)F)cc1Cl)C(=O)O	4.71% (inactive)
CC(=NNc1cc(C)nc(NCc2ccccc2)n1)c1ccc([N+](=O)[O-])cc1	-7.45% (inactive)
Cc1cccc(NC(=S)NN=C(c2ccccc2)C(C)C)c1	-4.52% (inactive)
COc1ccc(C=NNC(=O)C(=O)N2CCCCCC2)cc1	0.0129% (inactive)
